The text below walks through data of PubChem BioAssay (NCI).

Structures are written as SMILES. The panel holds about 83,000 compounds, 20% with a hit somewhere; the sample as a whole holds those more often.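 96-well plates, one dose, 48 hours. Percent growth reported; active if below 10.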 A number with no mark means an inactive call. Calls of active or inactive are those of the source.

One assay deals with SR leukemia. Nature of the assay: NCI-60 one-dose screen, 48 h (100 = growth as untreated, 0 = no growth, -100 = all killed). Conditions: 10 µM unless noted.
With `Nc1cc2ccccc2c(O)c1O`, the growth was 0.498% (active).

As to `CC(=O)Nc1ccc(O)c(C)c1`, the growth was 94.6%.

Consider `O=C(CCl)Nc1ccccc1SCc1cc(Cl)cc2c1OCOC2`, for which the growth was 31.9%.

With `C/C(O)=C(/C=N\C(=S)Nc1ccc(S(=O)(=O)Nc2nccs2)cc1)C(=O)Nc1ccccc1C`, the growth was 79.1%.

In the case of `CC(C)c1ccc(C(=O)OCCCl)cc1`, the growth is 106%.

As for `O=C(NCc1ccccc1)c1cccc([N+](=O)[O-])c1`, the growth is 92.4%.

As for `C1CCc2onc(-c3noc4c3CCCCC4)c2CC1`, the growth is 92.4%.

For `COc1ccc(Nc2cc(Cl)ccc2C(=O)O)cn1`, the growth was 109%.

With `CCCCOC(=O)c1ccccc1O`, the growth is 154%.

As to `C=CCN1CCCC1=O`, the growth was 90.2%.

For `CCN(CC)CCN1CNC(=S)NC1`, the growth was 96.4%.

In the case of `COC1OC(C(COC(C)=O)OC(C)=O)C(OC(C)=O)C(OC(C)=O)C1OC(C)=O` (stereo unspecified), the growth was 87.3%.

Take `Nc1ccc(F)cc1F`: the growth was 107%.

Turning to `COc1cc(CC#N)c([N+](=O)[O-])cc1OC`, the growth was 91.2%.

As for `CC(C)N(C(=O)c1ccccc1)C(C)C`, the growth was 110%.

With `CCC(C)C1CCC(O)CC1` (stereo unspecified), the growth is 93.7%.

As to `Cc1ccc(NC(=S)N2CCOCC2)cc1C`, the growth is 108%.

As for `O=C1NC(=O)/C(=C\c2ccncc2)N1`, the growth is 92.2%.

Consider `CC(C)(CC(=O)O)CC(=O)O`, for which the growth is 99.3%.

For the compound `ClCC(Cl)[C@@H]1CC2C=CC1C2` (stereo partly specified), the growth is 112%.

Take `CC(=O)NCNC(C)=O`: the growth is 85.3%.

On to `CCOC(=O)/C(C)=C\c1ccc(OC)c(OC)c1`, for which the growth is 86.5%.

Take `O=C(OCC1CCCO1)c1ccc([N+](=O)[O-])cc1` (stereo unspecified): the growth was 116%.

`C=CC(=O)OC1CCC(C(C)(C)CC)CC1` (stereo unspecified): the growth is 98.9%.

With `Cc1cc(=O)n(Nc2ccccc2)c(O)c1C#N`, the growth was 88.9%.

As for `O=C(O)c1c[nH]c2ccccc2c1=O`, the growth is 99.9%.

In the case of `CCNc1ncnc2[nH]ncc12`, the growth was 143%.

Take `COC1OC(C(O)C(O)CO)C(O)C(O)C1O` (stereo unspecified): the growth was 97.7%.

In the case of `CCCCN(C=S)CCCC`, the growth was 91.9%.

For the compound `CCOC(=O)c1ccc(C(C)(C)C)cc1`, the growth is 95.7%.

Regarding `CCOC(=O)C(CCC#N)(CCC#N)C(=O)OCC`, the growth was 103%.

Turning to `CCC1CCC(C)NC1` (stereo unspecified), the growth is 109%.

In the case of `CC(=O)OC(C)c1cccc(C#N)c1` (stereo unspecified), the growth was 104%.

Turning to `O=[N+]([O-])c1ccc2[nH]c(=S)n(/C=C(/c3ccc(Cl)cc3Cl)S(=O)(=O)Cc3ccc(Cl)cc3Cl)c2c1`, the growth is 83.1%.

On to `C=C(OC(C)=O)c1ccccc1`, for which the growth was 80.7%.

As to `CC(=O)O[C@H]1CC[C@]2(C)C3=C(C(=O)C[C@H]2C1(C)C)[C@]1(C)CC[C@H]([C@H](C)CCC(=O)O)[C@@]1(C)CC3=O`, the growth was 82.6%.

On to `CC(=O)c1cccc(NS(=O)(=O)c2ccc(C)cc2)c1`, for which the growth was 36.6%.

With `O=C(CCl)Oc1ccc([N+](=O)[O-])cc1`, the growth is 102%.

Another assay deals with RPMI-8226 leukemia. Described as above. Conditions: 10 µM unless noted.
On to `Nc1cc2ccccc2c(O)c1O`, for which the growth was 12.7%.

For `CC(=O)Nc1ccc(O)c(C)c1`, the growth was 105%.

As to `O=C(CCl)Nc1ccccc1SCc1cc(Cl)cc2c1OCOC2`, the growth is 94%.

In the case of `C/C(O)=C(/C=N\C(=S)Nc1ccc(S(=O)(=O)Nc2nccs2)cc1)C(=O)Nc1ccccc1C`, the growth is 86.3%.

Turning to `CC(C)c1ccc(C(=O)OCCCl)cc1`, the growth is 221%.

With `O=C(NCc1ccccc1)c1cccc([N+](=O)[O-])c1`, the growth was 91%.

As for `C1CCc2onc(-c3noc4c3CCCCC4)c2CC1`, the growth is 111%.

Take `COc1ccc(Nc2cc(Cl)ccc2C(=O)O)cn1`: the growth is 90.6%.

With `CCCCOC(=O)c1ccccc1O`, the growth is 16.5%.

Take `C=CCN1CCCC1=O`: the growth was 96.6%.

On to `CCN(CC)CCN1CNC(=S)NC1`, for which the growth was 99.2%.

With `COC1OC(C(COC(C)=O)OC(C)=O)C(OC(C)=O)C(OC(C)=O)C1OC(C)=O` (stereo unspecified), the growth was 98.7%.

For `Nc1ccc(F)cc1F`, the growth was 102%.

As for `COc1cc(CC#N)c([N+](=O)[O-])cc1OC`, the growth was 109%.

Take `CC(C)N(C(=O)c1ccccc1)C(C)C`: the growth is 105%.

With `CCC(C)C1CCC(O)CC1` (stereo unspecified), the growth is 107%.

Consider `Cc1ccc(NC(=S)N2CCOCC2)cc1C`, for which the growth is 102%.

As to `O=C1NC(=O)/C(=C\c2ccncc2)N1`, the growth was 103%.

For the compound `CC(C)(CC(=O)O)CC(=O)O`, the growth is 104%.

For `ClCC(Cl)[C@@H]1CC2C=CC1C2` (stereo partly specified), the growth was 104%.

For `CC(=O)NCNC(C)=O`, the growth is 97%.

For `CCOC(=O)/C(C)=C\c1ccc(OC)c(OC)c1`, the growth is 103%.

On to `O=C(OCC1CCCO1)c1ccc([N+](=O)[O-])cc1` (stereo unspecified), for which the growth is 103%.

Regarding `C=CC(=O)OC1CCC(C(C)(C)CC)CC1` (stereo unspecified), the growth is 103%.

For `Cc1cc(=O)n(Nc2ccccc2)c(O)c1C#N`, the growth was 99.8%.

In the case of `O=C(O)c1c[nH]c2ccccc2c1=O`, the growth is 97.8%.

For the compound `CCNc1ncnc2[nH]ncc12`, the growth is 73.9%.

`COC1OC(C(O)C(O)CO)C(O)C(O)C1O` (stereo unspecified): the growth was 93.3%.

In the case of `CCCCN(C=S)CCCC`, the growth is 101%.

Consider `CCOC(=O)c1ccc(C(C)(C)C)cc1`, for which the growth is 104%.

Regarding `CCOC(=O)C(CCC#N)(CCC#N)C(=O)OCC`, the growth was 96.6%.

As to `CCC1CCC(C)NC1` (stereo unspecified), the growth was 98.6%.

In the case of `CC(=O)OC(C)c1cccc(C#N)c1` (stereo unspecified), the growth is 102%.

With `O=[N+]([O-])c1ccc2[nH]c(=S)n(/C=C(/c3ccc(Cl)cc3Cl)S(=O)(=O)Cc3ccc(Cl)cc3Cl)c2c1`, the growth is 98.7%.

For the compound `C=C(OC(C)=O)c1ccccc1`, the growth was 70.3%.

Turning to `CC(=O)O[C@H]1CC[C@]2(C)C3=C(C(=O)C[C@H]2C1(C)C)[C@]1(C)CC[C@H]([C@H](C)CCC(=O)O)[C@@]1(C)CC3=O`, the growth is 101%.

In the case of `CC(=O)c1cccc(NS(=O)(=O)c2ccc(C)cc2)c1`, the growth was 86.6%.

`O=C(CCl)Oc1ccc([N+](=O)[O-])cc1`: the growth is 103%.
